Source: PubChem BioAssay (National Center for Advancing Translational Sciences (NCATS))
Only some compounds are listed: those with a hit (about 19% of all), similar ones and a draw of the others.
HT1080-NT tox = kills 2HG-producing HT-1080-NT fibrosarcoma cells; actives 1.6% (n = 360,000); Potency, µM (doses to about 46.1 µM), inactives show at the highest dose activity, negative = less viability, hits mostly cytotoxic; HT-1080-NT fibrosarcoma viability, CellTiter-Glo ATP luminescence, 48 h;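 also: NT is the 2HG producing partner of a matched IDH1 knockdown line; potency is read from the fitted curve at half-maximal effect; 0% = DMSO-treated cells and -100% = media-only wells without cells; nearly all actives have a fitted effect of over 55% in size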
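Fibrosarcoma NT cells, 750 per well in 5% FBS RPMI, were exposed to compound for 48 hours. Viability: CellTiter-Glo luminescence.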
DT40 TDP1 no CPT = qHTS for Inhibitors of human tyrosyl-DNA phosphodiesterase 1 (TDP1): qHTS in cells in absence of CPT | DT40 Tdp1-/- hTDP1 cells, no CPT, ATP luminescence, 48 h | Potency, µM (doses to about 46.2 µM), without a hit: at the top dose activity change, negative = growth inhibition, most hits filed as inhibitors | actives 15% (n = 420,000); also: potency is read from the fitted curve at half-maximal effect; nearly all actives have a fitted effect of over 55% in size
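Growth kinetics read by CellTiter-Glo luminescence after ≥48 hr at 37 °C. Cells: DT40 Tdp1-/- stably carrying human TDP1, 400 per well, compound exposure in the absence of CPT (DMSO vehicle).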
IL1B secr inh = inflammasome signaling inhibition, IL-1 beta readout | AID 743279 | activity change, % at 57.5 µM | THP-1 LPS/ATP IL-1B secretion, AlphaLISA, 16 h; stronger effect = lower value | actives 4.7% (n = 360,000); in the data active = activity change below about -50%; inconclusive = mostly about -30% to -49%
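THP-1 cells pretreated 1 hr with compounds (up to 57.5 uM final), then stimulated with LPS (250 ng/mL final) plus ATP (1.25 mM final); secreted IL-1B measured by AlphaLISA after 16 hr, decreased signal indicating inhibition.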
HT1080 IDH1KD tx = kills HT-1080 cells with IDH1 knockdown; actives 2% (n = 360,000); AID 686971; HT-1080 IDH1 knockdown viability, ATP luminescence, 48 h; Potency, µM (titrated, usually from 46.1 µM), for the others: at the top dose activity, negative = toxicity, usual class: cytotoxic;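 also: potency is read from the fitted curve at half-maximal effect; 0% = DMSO wells and -100% = cell-free medium wells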
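Cytotoxicity counter-line: IDH1KD HT-1080, 48 h, CellTiter-Glo. Curves classed by r2, magnitude and activity.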
TDP1 cell CPT = growth inhibition of DT40 Tdp1-/-;hTDP1 cells with camptothecin (screen for TDP1 inhibitors); actives 12% (n = 420,000); AID 686979; Potency, µM (doses to about 46.2 µM), without a hit: at the top dose activity change, negative = growth inhibition, actives largely listed as inhibitors; chicken DT40 Tdp1-/-;hTDP1 cells + 20 nM CPT, ATP luminescence, 48 h; also: potency is read from the fitted curve at half-maximal effect; nearly all actives have a fitted effect of over 55% in size
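Chicken DT40 Tdp1-/- cells complemented with human TDP1, 400 cells/well, exposed to compounds plus 20 nM camptothecin for at least 48 h at 37 C; viability read as ATP content by CellTiter-Glo luminescence.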
The depositor's hits bear a star; [ ] = another dose, or the depositor's remark. Unless noted, calls follow the shape of the dose curve; as a rule, active = well fitted curve in the direction sought with a large enough effect; inconclusive = small, poorly fitted or top-dose-only effect, or another doubt; inactive = no such curve, though single readings can be large; an effect the other way counts as inactive or inconclusive. Unless noted, % is scaled to controls: 0 for no effect and ±100 for the full control effect.

What do the screens show for `O=C(Nc1ccc(Oc2ccc(Cl)cc2)c(Cl)c1)c1cc(I)cc(I)c1O`?
HT1080-NT tox: inconclusive; DT40 TDP1 no CPT: inconclusive; IL1B secr inh: 12.5; HT1080 IDH1KD tx: inconclusive; TDP1 cell CPT: inconclusive

What do the screens show for `CC(C)CC(NC(=O)CCCNC(=O)CCC(=O)OC1O[C@H]2OC3(C)CC[C@H]4[C@H](C)CCC(C1C)C24OO3)C(=O)O` (some centres undefined)?
HT1080-NT tox: 23.1µM*; DT40 TDP1 no CPT: 0.184µM*; IL1B secr inh: -5.5; HT1080 IDH1KD tx: 18.4µM*; TDP1 cell CPT: 0.206µM*

What do the screens show for `Cc1cccc(CCNCc2cc3cccc(C)c3[nH]c2=O)c1`?
HT1080-NT tox: -14.4%; DT40 TDP1 no CPT: 13µM*; IL1B secr inh: -28.5; HT1080 IDH1KD tx: inconclusive; TDP1 cell CPT: 8.2µM*

What do the screens show for `Brc1ccccc1`?
HT1080-NT tox: -2.6%; DT40 TDP1 no CPT: 17.1%; IL1B secr inh: -20.3; HT1080 IDH1KD tx: -3.2%; TDP1 cell CPT: 16.7%

What do the screens show for `CN1CCN(c2ncc3ncc(=O)n(C)c3n2)CC1`?
DT40 TDP1 no CPT: 23.5%; TDP1 cell CPT: -8.8%

How did CC(Cc1ccccc1)NC(=O)c1ccc(N)cc1 (centres undefined) do in these assays?
HT1080-NT tox: 16.8%; DT40 TDP1 no CPT: -8.2%; IL1B secr inh: -3.9; HT1080 IDH1KD tx: 10.9%; TDP1 cell CPT: 8.9%

How did CC12CCC3c4ccc(OP(=O)(N5CC5)N5CC5)cc4CCC3C1CCC2=O (centres undefined) do in these assays?
HT1080-NT tox: 11.0%; DT40 TDP1 no CPT: 13µM*; IL1B secr inh: 40.0; HT1080 IDH1KD tx: 7.8%; TDP1 cell CPT: 14.6µM*

How did CCCCOc1ccc(CNC(=O)c2cc3n(n2)CCCN(Cc2ccc(C)cc2)C3=O)cc1 do in these assays?
DT40 TDP1 no CPT: 13µM*; TDP1 cell CPT: 20.6µM*

Results for COc1ccc(NC2=NCCCS2)cc1OC ?
HT1080-NT tox: 5.2%; DT40 TDP1 no CPT: -2.3%; IL1B secr inh: 14.5; HT1080 IDH1KD tx: -2.0%; TDP1 cell CPT: 14.4%

Results for CCn1ccnc1CN1CCCC(C(=O)c2cc(C)c(OC)c(C)c2)C1 (centres undefined) ?
HT1080-NT tox: 0.0%; DT40 TDP1 no CPT: 20.6µM*; IL1B secr inh: -10.1; HT1080 IDH1KD tx: -0.1%; TDP1 cell CPT: inconclusive

What do the screens show for `O=C(Nc1ccc(Br)cc1C(=O)c1ccccc1Cl)c1ccccc1F`?
DT40 TDP1 no CPT: -14.0%; TDP1 cell CPT: 8.5%

Results for Cc1c(C(=O)NCc2nccs2)cnn1-c1ncc2c(n1)-c1ccccc1CC2 ?
DT40 TDP1 no CPT: 20.6µM*; TDP1 cell CPT: 9.2µM*

Results for C#CC(C)(O)CC (centres undefined) ?
DT40 TDP1 no CPT: 22.5%; TDP1 cell CPT: 19.0%

Results for S=P(NCCNP(=S)(N1CC1)N1CC1)(N1CC1)N1CC1 ?
HT1080-NT tox: -5.8%; DT40 TDP1 no CPT: 1.3µM*; IL1B secr inh: 8.0; HT1080 IDH1KD tx: -3.4%; TDP1 cell CPT: -58.9%

Results for CCNC1(c2cccs2)CCCCC1=O (centres undefined) ?
DT40 TDP1 no CPT: -16.5%[21.1 µM]; TDP1 cell CPT: 5.9%[21.1 µM]

What do the screens show for `N#Cc1cccc(NC(=O)N2CCCC3(CCN(C(=O)Oc4ccccc4)CC3)C2)c1`?
DT40 TDP1 no CPT: -12.1%; TDP1 cell CPT: 0.5%

How did O=C(Oc1ccnc2cc(Cl)ccc12)N1CCOCC1 do in these assays?
HT1080-NT tox: -0.6%; DT40 TDP1 no CPT: inconclusive; IL1B secr inh: -19.5; HT1080 IDH1KD tx: -1.1%; TDP1 cell CPT: -22.2%

Results for c1cc(CN2CC3(CCNCC3)C2)ccn1 ?
DT40 TDP1 no CPT: -16.3%; TDP1 cell CPT: -12.6%

Results for Cc1nc2cc(-c3ccc(Cl)cc3)nn2c(C)c1CCC(=O)N1CCC2(CC1)OCCO2 ?
HT1080-NT tox: -4.4%; DT40 TDP1 no CPT: 20.6µM*; IL1B secr inh: 34.6; HT1080 IDH1KD tx: 11.0%; TDP1 cell CPT: 23.1µM*

What do the screens show for `COc1ccc(Nc2nc(NC(C)C)nc3ccsc23)cc1OC`?
HT1080-NT tox: inconclusive; DT40 TDP1 no CPT: 18.4µM*; IL1B secr inh: -89.1*; HT1080 IDH1KD tx: -26.2%; TDP1 cell CPT: 18.4µM*

How did Cc1cccc(N2C(=O)NC(=O)/C(=C\c3cc(C)n(-c4sc5c(c4C#N)CCCC5)c3C)C2=O)c1C do in these assays?
HT1080-NT tox: inconclusive; DT40 TDP1 no CPT: inconclusive; IL1B secr inh: -137.9*; HT1080 IDH1KD tx: 16.4µM*; TDP1 cell CPT: inconclusive

How did c1ccc2[nH]c(CCN3CCCCC3)nc2c1 do in these assays?
HT1080-NT tox: 1.7%; DT40 TDP1 no CPT: -5.6%; IL1B secr inh: -4.8; HT1080 IDH1KD tx: -0.4%; TDP1 cell CPT: -9.7%

How did COc1cccc(C(c2nnnn2-c2ccc3c(c2)OCCO3)N2CCC(n3c(=O)[nH]c4ccccc43)CC2)c1OC (centres undefined) do in these assays?
HT1080-NT tox: inconclusive; DT40 TDP1 no CPT: 2.31µM*; IL1B secr inh: 32.3; HT1080 IDH1KD tx: inconclusive; TDP1 cell CPT: 2.91µM*

Results for CCC(C)C(=O)OC1C(O)C2C(CN3CC(C)CCC3[C@]2(C)O)C2C[C@]34O[C@@]5(O)C(OC(=O)C(C)(O)C(C)O)CCC3(C)C5C(OC(C)=O)C(OC(C)=O)C4[C@@]21O (some centres undefined) ?
DT40 TDP1 no CPT: 6.5%; TDP1 cell CPT: -0.9%

What do the screens show for `c1ccc2c(c1)CN(Cc1ccc3c(c1)OCO3)Cc1cnnn1-2`?
HT1080-NT tox: -5.0%; DT40 TDP1 no CPT: 10.3µM*; IL1B secr inh: 12.8; HT1080 IDH1KD tx: -10.6%; TDP1 cell CPT: inconclusive

What do the screens show for `C=C(C)[C@H]1C2C(=O)O[C@H]1[C@H]1OC(=O)[C@@]34O[C@@H]3C[C@]2(O)[C@@]14C`?
DT40 TDP1 no CPT: -0.9%; TDP1 cell CPT: -1.6%

What do the screens show for `CC1/C=C/C=C/CC/C=C/C=C/C=C/C=C/C(OC2OC(C)C(O)C(N)C2O)CC2O[C@](O)(CC(O)C(O)CCC(O)CC(O)CC(O)CC(=O)OC(C)C(C)C1O)CC(O)C2C(=O)O` (some centres undefined)?
DT40 TDP1 no CPT: -9.0%; TDP1 cell CPT: -9.1%

Results for C[C@]12C=CC(=O)C=C1CC[C@@H]1[C@@H]2CC[C@]2(C)OC(=O)CC[C@@H]12 ?
DT40 TDP1 no CPT: -9.4%; TDP1 cell CPT: -18.6%

How did COc1ccc2c(c1OC)C(=O)OC2c1c(O)n(C2CCCCC2)c(=O)[nH]c1=O (centres undefined) do in these assays?
HT1080-NT tox: 17.0%; DT40 TDP1 no CPT: 8.4%; IL1B secr inh: 5.7; HT1080 IDH1KD tx: 11.9%; TDP1 cell CPT: 4.8%

How did Cc1cccc(C)c1Oc1nc(-c2ccccc2)ncc1S(=O)(=O)c1ccccc1 do in these assays?
HT1080-NT tox: -3.2%; DT40 TDP1 no CPT: 18.4µM*; IL1B secr inh: 2.2; HT1080 IDH1KD tx: -0.1%; TDP1 cell CPT: inconclusive
